From PubChem
Shn3 inh set2: Schnurri-3 reporter inhibition in Clone20 osteoblasts. inhibition, % at 12.5 µM. 360,000 tested, 0.52% active. Clone20 osteoblast Shn3 3'UTR firefly luciferase, 24 h. AID 588674;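 active = mean inhibition of at least 75% with every replicate also reaching 75%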;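 also: 0% = median of neutral control wells and 100% = pilot-screen positive control compound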
KKLEB tox: reduces viability of KKLEB cystic fibrosis airway cells; 360,000 tested, 0.36% active; AID 602141; activity change (cytotoxicity), % at 5 µM; KKLEB CF airway cells viability, ATPlite luminescence, overnight; hits give low values; cells stimulated with P. aeruginosa culture filtrate;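 active = corrected activity change at or below -50% at 5 µM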
TRPM1 prom inh: reduces MITF-dependent TRPM1 promoter luciferase signal; 330,000 tested, 0.83% active; inhibition, % at 12.5 µM; SK-MEL-5 TRPM1 promoter luciferase, 24 h;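 active = mean inhibition across replicates of 60% or more, whatever share of single replicates reaches that level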
CF NFkB inh: blocks PAF-induced NF-kB reporter in cystic fibrosis cells | KKLEB NF-kB-GFP reporter, GFP fluorescence overnight | inhibition, % at 5 µM | 360,000 tested, 0.86% active;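 active = at least 50% inhibition at 5 µM, scaled per plate between neutral and stimulator controls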;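 also: PAF is a Pseudomonas aeruginosa culture filtrate used as stimulus; plate controls were PAF-stimulated DMSO wells for no effect and unstimulated DMSO wells for full effect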
HIF-2a block: inhibitors of HIF-2a | 786-0 RCC cells HIF-2a reporter, luciferase luminescence, overnight | inhibition, % at 18.8 µM | 360,000 tested, 0.72% active;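 active = inhibition of the luminescence signal of 40% or more relative to plate controls, in a single-dose primary screen at 18.75 µM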
Peg3 promoter: Peg3 promoter activity inhibition; inhibition, % at 20 µM; 360,000 tested, 1.7% active; AID 588405; HeLa PEG-Prom luciferase reporter, luminescence, overnight;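 active = inhibition of at least 50% at 20 µM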
* = called active by the depositor; ? = inconclusive; . = no result shown. Rows were chosen to be rich in hits. Some 2.8% of all compounds tested hit in one or more screens of this group.

SMILES	Shn3 inh set2	KKLEB tox	TRPM1 prom inh	CF NFkB inh	HIF-2a block	Peg3 promoter
CS(=O)(=O)c1ccc(Sc2nc3ccccc3s2)c([N+](=O)[O-])c1	95*	-45	39	54*	4	41
Cc1cc(C)c(S(=O)(=O)Nc2ccc3c4c(cccc24)CC3)c(C)c1	30	-34	?	57*	18	16
O=S(=O)(c1ccc(Cl)c(Cl)c1)c1snnc1-c1ccccc1	?	-45	88*	56*	77*	73*
Cc1cc2c(cc1C)C(=O)C(Br)=C(N)C2=O	-23	9	62*	-30	-88	-134
CCN1/C(=C/C=C/c2oc3ccc(-c4ccccc4)cc3[n+]2CC)Oc2ccc(-c3ccccc3)cc21	96*	-20	102*	-412	86*	84*
Cc1cc(O)c2c(c1O)C(=O)[C@]13C(=C2O)C(=O)[C@@H]2[C@@H](O)[C@H]1[C@@H]1[C@H](O)[C@H]3C(=O)C3=C(O)c4c(O)cc(C)c(O)c4C(=O)[C@]312	92*	-19	?	53*	-21	30
Cn1c(-c2ccccc2)cc2c3no[n+]([O-])c3ccc21	92*	2	32	-76	-190	-159
Cc1ccccc1C(=O)Nc1cccc(NC(=O)c2ccc(-c3ccc(Br)cc3)o2)c1	11	-53*	-8	44	-20	9
Cc1ccc(NC(=O)c2ccccc2)cc1	-75	-17	-74	12	-225	-307
COc1ccccc1-c1noc(-c2ccncc2)n1	-36	-4	-37	5	-158	-179
CC(C)c1ccc(S(=O)(=O)c2cc3cc(Br)ccc3oc2=O)cc1	17	-25	2	37	14	88*
CCCCCCC[C@@H](C/C=C/CCC(=O)N(C)C/C(=C/Cl)C/C(=C\C(=O)N1CC(OC)=CC1=O)OC)OC	82	-61*	75*	54*	9	41
Cc1cc(-c2ccc(NC(=O)[C@@H]3CCCC[C@@H]3C(=O)O)c(C)c2)ccc1NC(=O)[C@@H]1CCCC[C@@H]1C(=O)O	17	0	12	6	-2	3
O=C(CSc1nnc(-c2ccncc2)n1Cc1ccco1)Nc1ccccc1Cl	-23	-17	-9	16	10	13
CC(=O)OCC(=O)C12OC(C)(C)OC1CC1C3CC=C4CC(O)CCC4(C)C3CCC12C (stereo not drawn)	24	-16	5	20	5	7
O=C(Nc1ccc2c(c1)OCO2)c1cnn2c(C(F)(F)F)cc(-c3ccco3)nc12	10	-34	4	42	-4	6
COc1ccc(NC(=O)/C(Cl)=C(/Cl)S(=O)(=O)Cc2ccc(C)cc2)cn1	?	-71*	94*	87*	96*	105*
C/C(=N\OC(=O)c1ccc(Br)cc1)c1ccccn1	19	5	2	-5	-23	-102
CCNC(=S)NNC(=O)c1cc(-c2ccc(OCC)cc2)nc2ccccc12	8	-51*	22	-5	-15	-28
COc1ccc(C(=O)c2ccc(Cl)c([N+](=O)[O-])c2)cc1	24	-44	64*	64*	25	19
CC(=O)Nc1ccc(C(=S)NCCCO)cc1	-2	2	10	-3	1	3
Cc1cc(N(C)C)cc(C)c1N=Nc1cc[n+]([O-])cc1	-32	0	.	-34	-90	-74
O=C(O)CCn1nnc(-c2cccs2)n1	-9	-1	-10	15	15	-5
Cc1[nH][nH]c(=O)c1C(c1c(C)[nH][nH]c1=O)c1cn(Cc2ccc(Cl)c(Cl)c2)c2ccccc12	12	-15	40	30	-14	45
COc1cc(C(=O)Nc2nnc(C(C)(C)C)s2)c([N+](=O)[O-])cc1OC	1	-5	-3	2	10	62*
SMILES	Shn3 inh set2	KKLEB tox	TRPM1 prom inh	CF NFkB inh	HIF-2a block	Peg3 promoter
Cc1ccc(NC(=O)c2cc(S(=O)(=O)N3CCc4ccccc43)cn2C)cc1C	33	-20	10	36	25	52*
COc1ccc(Cn2cc3c(-c4ccc(F)cc4)nnc-3c3cc(OC)c(OC)cc32)cc1	-4	-43	83*	-70	-13	101*
O=C1NCCc2c1[nH]c1ccccc21	-3	-1	16	8	-1	9
COc1ccc(CCNCC(O)Cn2c3ccccc3c3ccccc32)cc1OC (stereo not drawn)	1	-39	21	36	9	111*
CCOc1cc(/C=C2\C(=O)ON=C2C)ccc1OCc1ccccc1	91*	2	49	-16	67*	89*
CCC(C)c1ccc(NC(=S)NC2CCN(Cc3ccccc3)CC2)cc1 (stereo not drawn)	22	-1	19	2	12	77*
OCCSc1c(F)c(SCCO)c(SCCO)c(F)c1SCCO	6	1	10	1	0	-2
Cc1ccc2sc(N(CCCN(C)C)C(=O)c3ccc(Br)s3)nc2c1C	-4	-2	-20	19	-11	62*
CCN(CC)S(=O)(=O)c1ccc(N2CCOCC2)c(NC(=O)c2nn(C)c(=O)c3ccccc23)c1	27	-4	14	6	10	32
N=c1c2c(-c3ccccc3)c(-c3ccccc3)n(Cc3ccco3)c2ncn1CCO	4	-17	43	9	37	93*
COc1cc2c(cc1NC(=O)CSc1nc3cc(Cl)ccc3s1)oc1ccccc12	12	-60*	2	39	4	12
COc1ccc2oc(C(=O)NCCN3CCOCC3)c(C)c2c1OC	-12	-3	5	-22	14	11
Cc1ccc(NS(=O)(=O)c2c(C)[nH]c(C)c2C(=O)N2CCCCC2)c(Br)c1	15	2	10	8	9	14
Nc1nc(N)c2cc([N+](=O)[O-])ccc2n1	-6	7	14	-14	9	3
O=C(O)c1cccc(NC(=O)c2cccc(S(=O)(=O)N3CCc4ccccc4C3)c2)c1	-8	-8	-1	8	-20	-78
CC(C)Oc1ccc(CN2CCC(n3nccc3NC(=O)C3CC3)CC2)cc1	10	2	5	10	-2	10
CCCCC(CC)C(=O)O (stereo not drawn)	0	-10	.	12	-4	-9
CC(C)(CC(=O)O)CC(=O)N1CCN(c2nc3cc(Cl)ccc3s2)CC1	3	-1	-2	-8	-17	-12
O=C1C(C=Nc2ccccc2)=C(O)c2ccccc21	-99	-12	-27	-22	-238	-192
COc1cc(NC(=O)CN2C(=O)CSc3ccc(S(=O)(=O)N4CCCC4)cc32)cc(OC)c1	6	0	11	1	12	9
